# According to article PMC4081100, “A DNA-binding-site landscape and regulatory network analysis for NAC transcription factors in Arabidopsis thaliana”:
# Assays:
# Assay in all cases: universal protein binding microarray (PBM); transcription factors of Arabidopsis thaliana; high values mean tight binding
# GST-ANAC092(1-176) = molecular target: T1, GST-ANAC092(1-176) (Arabidopsis thaliana, UniProt Q9FKA0 1-176); conditions: protein: recombinant; tags: GST; chain copies: 2; dsDNA, one strand shown
# T1 sequence: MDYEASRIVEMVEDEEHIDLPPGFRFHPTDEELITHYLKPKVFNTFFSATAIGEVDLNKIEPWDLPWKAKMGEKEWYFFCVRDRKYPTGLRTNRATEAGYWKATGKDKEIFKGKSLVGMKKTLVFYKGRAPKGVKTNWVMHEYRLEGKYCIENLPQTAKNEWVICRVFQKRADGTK
# Method in brief: (§1)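 GST-tagged NAC-domain, full-length or DNA-binding-domain proteins were induced in cells, with zinc acetate added for zinc-finger proteins. They were purified on glutathione–Sepharose 4B and quantified by A280 or anti-GST western blot. Each was applied at 200 to 500 nM final, in duplicate, to custom all-10-mer Agilent 4 × 180K arrays made double-stranded by primer extension, with gapped and ungapped 8-mers scored. Binding is the normalised enrichment score (E-score).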
# GST-ANAC055(1-171) = molecular target: T2, GST-ANAC055(1-171) (Arabidopsis thaliana, UniProt Q9LDY8 1-171); conditions: protein: recombinant; tags: GST; chain copies: 2; dsDNA, one strand shown
# T2 sequence: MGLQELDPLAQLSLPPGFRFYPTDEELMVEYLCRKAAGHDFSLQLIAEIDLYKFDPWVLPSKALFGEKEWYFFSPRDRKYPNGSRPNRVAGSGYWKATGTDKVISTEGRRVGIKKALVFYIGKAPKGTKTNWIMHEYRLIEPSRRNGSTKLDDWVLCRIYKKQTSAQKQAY
# Method in brief: as §1
# GST-ATAF1 NAC domain = molecular target: T3, GST-ATAF1 NAC domain (Arabidopsis thaliana, UniProt Q39013 7-158); conditions: protein: recombinant; tags: GST; chain copies: 2; dsDNA, one strand shown
# T3 sequence: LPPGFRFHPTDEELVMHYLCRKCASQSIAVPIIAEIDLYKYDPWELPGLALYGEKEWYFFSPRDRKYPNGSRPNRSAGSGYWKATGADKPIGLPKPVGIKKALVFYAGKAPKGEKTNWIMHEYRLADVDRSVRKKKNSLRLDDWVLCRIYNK
# Method in brief: as §1
# [1] = molecular target: T4, GST-ANAC092(1-285) full length (Arabidopsis thaliana, UniProt Q9FKA0 1-285); conditions: protein: recombinant; tags: GST; chain copies: 2; dsDNA, one strand shown
# T4 sequence: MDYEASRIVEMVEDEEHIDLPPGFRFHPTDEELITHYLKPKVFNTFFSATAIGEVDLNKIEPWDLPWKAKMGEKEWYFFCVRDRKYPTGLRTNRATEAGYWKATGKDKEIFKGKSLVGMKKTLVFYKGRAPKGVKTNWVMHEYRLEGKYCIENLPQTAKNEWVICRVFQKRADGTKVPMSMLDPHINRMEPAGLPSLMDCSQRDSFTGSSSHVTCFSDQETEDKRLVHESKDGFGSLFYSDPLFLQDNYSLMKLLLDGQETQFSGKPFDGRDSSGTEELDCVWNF
# Method in brief: as §1
# GST-NAP(1-166) = molecular target: T5, GST-NAP(1-166) (Arabidopsis thaliana, UniProt O49255 1-166); conditions: protein: recombinant; tags: GST; chain copies: 2; dsDNA, one strand shown
# T5 sequence: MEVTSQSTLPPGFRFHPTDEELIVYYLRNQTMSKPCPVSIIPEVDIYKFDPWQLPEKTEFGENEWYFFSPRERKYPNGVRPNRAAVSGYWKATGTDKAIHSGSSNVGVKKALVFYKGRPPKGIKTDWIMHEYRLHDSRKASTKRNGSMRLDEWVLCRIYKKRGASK
# Method in brief: as §1
# GST-NST2(1-184) = molecular target: T6, GST-NST2(1-184) (Arabidopsis thaliana, UniProt Q9M274 1-184); conditions: protein: recombinant; tags: GST; chain copies: 2; dsDNA, one strand shown
# T6 sequence: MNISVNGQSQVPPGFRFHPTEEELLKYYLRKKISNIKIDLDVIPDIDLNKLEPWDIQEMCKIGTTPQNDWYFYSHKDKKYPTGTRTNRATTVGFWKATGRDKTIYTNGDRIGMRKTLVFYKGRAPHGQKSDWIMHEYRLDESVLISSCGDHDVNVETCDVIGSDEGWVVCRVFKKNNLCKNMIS
# Method in brief: as §1
# GST-SND1(1-203) = molecular target: T7, GST-SND1(1-203) (Arabidopsis thaliana, UniProt Q9LPI7 1-203); conditions: protein: recombinant; tags: GST; chain copies: 2; dsDNA, one strand shown
# T7 sequence: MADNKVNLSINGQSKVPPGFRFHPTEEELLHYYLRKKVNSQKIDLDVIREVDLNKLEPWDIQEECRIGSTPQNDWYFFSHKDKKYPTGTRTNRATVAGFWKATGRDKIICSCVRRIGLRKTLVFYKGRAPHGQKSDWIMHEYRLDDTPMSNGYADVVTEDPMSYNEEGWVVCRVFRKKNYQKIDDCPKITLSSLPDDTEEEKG
# Method in brief: as §1
# GST-VND3 NAC domain = molecular target: T8, GST-VND3 NAC domain (Arabidopsis thaliana, UniProt Q9FH59 12-162); conditions: protein: recombinant; tags: GST; chain copies: 2; dsDNA, one strand shown
# T8 sequence: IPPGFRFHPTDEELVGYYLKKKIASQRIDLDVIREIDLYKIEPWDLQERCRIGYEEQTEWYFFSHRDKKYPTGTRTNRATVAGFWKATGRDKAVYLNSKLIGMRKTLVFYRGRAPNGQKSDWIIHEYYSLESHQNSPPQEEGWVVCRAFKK
# Method in brief: as §1
# GST-VND7 NAC domain = molecular target: T9, GST-VND7 NAC domain (Arabidopsis thaliana, UniProt Q9C8W9 9-158); conditions: protein: recombinant; tags: GST; chain copies: 2; dsDNA, one strand shown
# T9 sequence: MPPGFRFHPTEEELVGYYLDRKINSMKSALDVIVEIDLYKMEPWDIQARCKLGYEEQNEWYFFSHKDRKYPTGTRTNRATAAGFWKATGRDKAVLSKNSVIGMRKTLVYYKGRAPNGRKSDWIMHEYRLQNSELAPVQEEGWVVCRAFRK
# Method in brief: as §1
# GST-ANAC019 NAC domain = molecular target: T10, GST-ANAC019 NAC domain (Arabidopsis thaliana, UniProt Q9C932 14-162); conditions: protein: recombinant; tags: GST; chain copies: 2; dsDNA, one strand shown
# T10 sequence: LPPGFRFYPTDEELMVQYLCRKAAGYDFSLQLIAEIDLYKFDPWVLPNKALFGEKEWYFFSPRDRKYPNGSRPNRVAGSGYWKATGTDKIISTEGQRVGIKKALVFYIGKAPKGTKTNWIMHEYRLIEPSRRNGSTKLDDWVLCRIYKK
# Method in brief: as §1
# GST-NTL8 NAC domain = molecular target: T11, GST-NTL8 NAC domain (Arabidopsis thaliana, UniProt Q9XIN7 14-156); conditions: protein: recombinant; tags: GST; chain copies: 2; dsDNA, one strand shown
# T11 sequence: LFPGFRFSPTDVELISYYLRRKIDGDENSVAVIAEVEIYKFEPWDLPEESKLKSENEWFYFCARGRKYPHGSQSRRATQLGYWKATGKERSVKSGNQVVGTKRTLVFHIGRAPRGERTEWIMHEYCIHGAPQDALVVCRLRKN
# Method in brief: as §1
# GST-NTL6(1-168) = GST-NTL6(1-168) (Arabidopsis thaliana, UniProt Q9SCK6 1-168); conditions: protein: recombinant; tags: GST; chain copies: 2; dsDNA, one strand shown
# Chain of GST-NTL6(1-168) (Q9SCK6 1-168): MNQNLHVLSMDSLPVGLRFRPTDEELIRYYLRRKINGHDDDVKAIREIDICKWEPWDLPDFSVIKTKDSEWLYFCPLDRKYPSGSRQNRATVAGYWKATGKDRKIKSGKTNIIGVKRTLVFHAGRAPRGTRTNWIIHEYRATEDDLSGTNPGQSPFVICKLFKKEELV
# Method in brief: as §1
# GST-WRKY1(266-371) = GST-WRKY1(266-371) (Arabidopsis thaliana, UniProt Q9SI37 266-371); conditions: protein: recombinant; tags: GST; dsDNA, one strand shown
# Chain of GST-WRKY1(266-371) (Q9SI37 266-371): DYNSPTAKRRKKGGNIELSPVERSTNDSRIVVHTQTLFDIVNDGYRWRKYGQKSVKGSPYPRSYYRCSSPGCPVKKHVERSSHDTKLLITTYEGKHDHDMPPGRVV
# Method in brief: as §1
Sequence,binding signal (GST-ANAC092(1-176)) [E-score],binding signal (GST-ANAC055(1-171)) [E-score],binding signal (GST-ATAF1 NAC domain) [E-score],binding signal [1] [E-score],binding signal (GST-NAP(1-166)) [E-score],binding signal (GST-NST2(1-184)) [E-score],binding signal (GST-SND1(1-203)) [E-score],binding signal (GST-VND3 NAC domain) [E-score],binding signal (GST-VND7 NAC domain) [E-score],binding signal (GST-ANAC019 NAC domain) [E-score],binding signal (GST-NTL8 NAC domain) [E-score],binding signal (GST-NTL6(1-168)) [E-score],binding signal (GST-WRKY1(266-371)) [E-score]
CACGTTAG,0.387,0.0916,0.13,0.412,0.0974,0.117,0.237,0.164,0.0853,,,,
GACACGGC,0.235,0.351,0.278,0.387,0.237,,0.116,0.328,0.348,0.42,0.0582,,
AATGCGTA,0.371,0.0991,0.142,0.387,0.183,0.212,0.414,0.148,0.118,,,,
TCGGTCAA,0.132,0.0819,,,0.097,0.0703,0.0612,0.0724,,,,0.0645,0.49
ACAAGTTA,0.362,0.106,0.162,0.41,,0.194,0.216,0.152,0.146,,,,
ATGGCGTA,0.393,,0.185,0.426,0.184,0.299,0.452,0.149,0.192,,,,
CGTCAACA,0.149,0.135,0.156,0.196,0.116,0.111,0.181,0.0753,,0.0912,,0.0991,0.435
GTTAAGGA,0.116,0.165,0.11,0.0916,,0.16,0.276,0.176,,0.178,0.273,0.424,0.0559
ATGCGTAA,0.319,0.108,0.115,0.356,0.175,0.243,0.436,0.217,0.188,,,,
ACGCTACT,0.385,0.226,0.288,0.425,0.236,0.314,0.394,0.241,,0.123,0.0894,,0.092
GTCAAGTA,,0.0988,0.136,0.186,,,0.0698,0.137,,,,,0.417
GGCGTGTA,0.4,0.109,0.163,0.439,0.13,0.14,0.142,0.118,,0.198,,,
ACGTTATC,0.384,0.0511,0.17,0.431,0.162,0.299,0.423,0.208,,,,,
CCGTCAAA,,,,,,,0.148,0.0953,,0.164,,,0.409
TCCGTCAA,,,,,,,0.063,0.105,,0.0961,,,0.412
ATTAAGTA,0.0822,0.182,0.215,0.144,,0.231,0.267,0.131,,,,0.441,

Sequence,binding signal (GST-ANAC092(1-176)) [E-score],binding signal (GST-ANAC055(1-171)) [E-score],binding signal (GST-ATAF1 NAC domain) [E-score],binding signal [1] [E-score],binding signal (GST-NAP(1-166)) [E-score],binding signal (GST-NST2(1-184)) [E-score],binding signal (GST-SND1(1-203)) [E-score],binding signal (GST-VND3 NAC domain) [E-score],binding signal (GST-VND7 NAC domain) [E-score],binding signal (GST-ANAC019 NAC domain) [E-score],binding signal (GST-NTL8 NAC domain) [E-score],binding signal (GST-NTL6(1-168)) [E-score],binding signal (GST-WRKY1(266-371)) [E-score]
TCACGCCA,0.436,0.156,0.178,0.454,0.0509,0.263,0.358,0.0902,,0.223,,,
AAGTCATC,,0.0818,,0.213,0.0606,0.089,0.242,,0.11,,0.0978,0.233,0.406
GTCAAAAA,0.114,,0.154,0.0617,,0.121,0.216,,0.0546,0.0995,0.0654,,0.442
TGAAGTCA,,,,0.133,,0.0789,0.196,0.0873,,,0.165,0.229,0.426
AGCGTCAA,0.0554,,0.0689,0.158,0.0978,0.135,0.246,,0.0921,,0.12,,0.408
ACAGGGAA,0.128,0.0748,,,0.0751,0.0924,0.108,0.115,,,0.409,0.239,
CACGCGAC,0.421,,,0.462,0.0736,0.161,0.351,,0.064,,,,0.11
GTCAATTA,,0.0852,0.202,0.159,,0.147,0.122,0.104,,,,,0.42
CCAAGCAA,0.31,0.0877,0.0528,0.356,,0.295,0.405,0.119,,0.147,0.0676,0.309,
ACTTTCCT,,0.171,0.0923,0.0813,,0.144,0.145,,0.121,,0.4,0.292,0.171
AAGGAATG,0.153,0.0506,0.07,0.115,,0.196,0.227,,0.0905,0.0613,0.293,0.422,0.0844
CTTGACTA,,0.0781,0.142,,,0.0888,0.0644,0.159,,0.0925,0.0949,,0.462
TGACTCAA,,,0.0764,0.131,,,0.0975,0.113,,,,0.118,0.419
AGGGAAAC,0.0845,,0.0887,0.071,0.14,,0.0839,0.0608,,0.0754,0.482,0.115,
GTTTCCTA,0.118,0.133,0.212,0.179,0.118,0.169,0.106,0.179,,0.158,0.404,0.0734,
